Consider 37 compounds from PubChem BioAssay AID1347414 (National Center for Advancing Translational Sciences (NCATS), 2020).

Records with an inconclusive call do not appear. A number with no mark means an inactive call. Active and inactive are the calls of the source. Calls follow the shape of the dose curve; as a rule, active = well fitted inhibition curve with a large enough effect; inconclusive = small, poorly fitted or top-dose-only effect; inactive = no such curve, though single readings can be large or run the other way.
% is scaled to controls: 0 for no effect and ±100 for the full control effect; potency is read from the fitted curve at half-maximal effect.

The test can be described thus: qHTS to identify inhibitors of the type 1 interferon - major histocompatibility complex class I in skeletal muscle: Secondary screen by immunofluorescence. Also: nearly all actives have a fitted effect of over 70% in size.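 As to activity change, negative = inhibition: digitonin at 100 µM served as the cytotoxic control.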 The following applies: C25cl48 myoblasts, IFN-b induced HLA-ABC immunofluorescence, 24 h; series mostly up to 49.8 µM; activity change, negative = inhibition: at the top concentration. In a few lines:
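Immortalized human myoblasts C25cl48 were stimulated with 4.0 ng/ml IFN-beta and exposed to an 11-point 1:3 compound titration, top 50 uM, for 24 h at 37 C. They were then fixed and immunostained for HLA-ABC, and quantified by laser scanning cytometry.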
Regarding `Cc1ccc(-c2ncn(-c3ccc(Nc4nccc(-c5cccc(N6CCOCC6)c5)n4)cc3)n2)cn1`, the Potency is 1.82 µM (active).

For the compound `CCN1CCN(Cc2ccc(NC(=O)Nc3ccc(Oc4cc(NC)ncn4)cc3)cc2C(F)(F)F)CC1`, the Potency was 1.62 µM (active).

For the compound `CCC[C@H](NC(=O)/C(C#N)=C/c1cccc(Br)n1)c1ccccc1`, the Potency is 6.47 µM (active).

Regarding `COc1cccc2c1C(=O)c1c(O)c3c(c(O)c1C2=O)C[C@@](O)(C(=O)CO)C[C@@H]3O[C@H]1C[C@H](N)[C@H](O)[C@H](C)O1`, the Potency was 0.23 µM (active).

Regarding `COC(=O)C[C@](O)(CCCC(C)(C)O)C(=O)O[C@@H]1C(OC)=C[C@]23CCCN2CCc2cc4c(cc2[C@H]13)OCO4`, the Potency is 0.0289 µM (active).

For the compound `COc1cc(Nc2ncc(F)c(Nc3ccc4c(n3)NC(=O)C(C)(C)O4)n2)cc(OC)c1OC`, the “activity change, negative = inhibition” value was 0.596%.

In the case of `CC(C)CC(=O)Nc1n[nH]c2c1CN(C(=O)C1CCN(C)CC1)C2(C)C`, the Potency is 0.23 µM (active).

For `COc1cc(C(=O)N2CCC(N3CCN(C)CC3)CC2)ccc1Nc1ncc2c(n1)N(C)c1ccccc1C(=O)N2C`, the Potency was 6.47 µM (active).

Take `Cc1sc2c(c1C)C(c1ccc(Cl)cc1)=N[C@@H](CC(=O)Nc1ccc(OCCOCCOCCOCCNc3cccc4c3C(=O)N(C3CCC(=O)NC3=O)C4=O)cc1)c1nnc(C)n1-2` (some centres not stated): the Potency was 0.0914 µM (active).

For the compound `Cn1cc(CNCC2CCN(c3ncc(C(=O)NO)cn3)CC2)c2ccccc21`, the Potency is 0.0091 µM (active).

As for `OCCCNc1cc(-c2ccnc(Nc3cccc(Cl)c3)n2)ccn1`, the Potency was 0.0814 µM (active).

Regarding `CC(/C=C/C(=O)NO)=C\[C@@H](C)C(=O)c1ccc(N(C)C)cc1`, the Potency is 0.204 µM (active).

For `CCc1c2c(nc3ccc(O)cc13)-c1cc3c(c(=O)n1C2)COC(=O)[C@]3(O)CC`, the Potency was 2.57 µM (active).

As for `CC(C)(C)c1nc2c3cc[nH]c(=O)c3c3cc(F)ccc3c2[nH]1`, the Potency is 0.514 µM (active).

For the compound `OC1CCC(Oc2cccc3cnc(Nc4ccc5nc[nH]c5c4)nc23)CC1` (configuration not stated), the Potency was 1.02 µM (active).

On to `CS(=O)(=O)N1CCC(NC(=O)c2[nH]ncc2NC(=O)c2c(Cl)cccc2Cl)CC1`, for which the Potency is 1.45 µM (active).

Consider `COC(=O)c1nc(Cl)c(Cl)nc1N`, for which the Potency is 5.76 µM (active).

Take `CC[C@H]1CN2CCc3cc(OC)c(OC)cc3[C@@H]2C[C@@H]1C[C@H]1NCCc2cc(OC)c(OC)cc21`: the Potency was 0.129 µM (active).

For the compound `Cc1ccc(C(=O)Nc2ccc(CN3CCN(C)CC3)c(C(F)(F)F)c2)cc1C#Cc1cnc2[nH]ncc2c1`, the Potency is 0.726 µM (active).

As for `CCOC(=O)C1=C(C)NC2=C(C(=O)CC(C)(C)C2)C1c1ccc(-c2ccccc2)cc1` (configuration not stated), the “activity change, negative = inhibition” value was 13.7%.

Consider `CN(C)C/C=C/C(=O)Nc1ccc(C(=O)N2CCC[C@@H](Nc3ncc(Cl)c(-c4c[nH]c5ccccc45)n3)C2)cc1`, for which the Potency was 0.23 µM (active).

With `Cc1[nH]c2ccccc2c1CCNCc1ccc(/C=C/C(=O)NO)cc1`, the Potency was 0.0229 µM (active).

For the compound `COc1ccc(-c2nc(N3CCOCC3)c3sc(CN(C)c4ncc(C(=O)NO)cn4)cc3n2)cn1`, the Potency was 0.0058 µM (active).

Turning to `Cc1ncc(-c2ccnc(Nc3ccc(S(C)(=O)=O)cc3)n2)n1C(C)C`, the Potency was 0.914 µM (active).

As for `CC(C)(C)c1ccc(S(=O)(=O)/C=C/C#N)cc1`, the Potency is 2.29 µM (active).

For the compound `Cc1ccc2nc(NCCN)c3ncc(C)n3c2c1`, the Potency was 4.08 µM (active).

As to `Cc1cc2c(cc1CC(=O)c1sccc1S(=O)(=O)Nc1onc(C)c1Cl)OCO2`, the “activity change, negative = inhibition” value is 11%.

Turning to `C#Cc1cccc(Nc2ncnc3cc(OC)c(OCCCCCCC(=O)NO)cc23)c1`, the Potency is 0.289 µM (active).

Take `O=C(/C=C/c1ccc(CN(CCO)CCc2c[nH]c3ccccc23)cc1)NO`: the Potency is 0.0364 µM (active).

`Cc1ccc(C(N)=O)cc1Nc1nccc(-c2cn(C(C)C)c3cnccc23)n1`: the Potency was 3.33 µM (active).

As to `CC[C@@]1(O)C(=O)OCc2c1cc1n(c2=O)Cc2c-1nc1ccccc1c2/C=N/OC(C)(C)C`, the Potency is 3.24 µM (active).

With `c1cc(Nc2cc(C3CC3)[nH]n2)nc(Nc2ccc3nc[nH]c3c2)n1`, the Potency is 0.647 µM (active).

In the case of `CS[C@H]1SC[C@@H]2C(=O)N(C)[C@H](C(C)C)C(=O)OC[C@H](NC(=O)c3cnc4ccccc4n3)C(=O)N[C@H](C)C(=O)N(C)[C@H]1C(=O)N(C)[C@H](C(C)C)C(=O)OC[C@H](NC(=O)c1cnc3ccccc3n1)C(=O)N[C@H](C)C(=O)N2C`, the Potency was 0.0041 µM (active).

With `Cc1cc(Nc2nc(N[C@@H](C)c3ncc(F)cn3)ncc2Cl)n[nH]1`, the Potency was 0.647 µM (active).

Consider `CNC(=O)c1cc(Oc2ccc(NC(=O)Nc3cc(C(C)(C)C)nn3-c3ccc4ncccc4c3)c(F)c2)ccn1`, for which the Potency was 1.82 µM (active).

Consider `O=C(Nc1nc2cccc(-c3ccc(CN4CCS(=O)(=O)CC4)cc3)n2n1)C1CC1`, for which the Potency is 1.82 µM (active).

In the case of `CCc1cc(C(N)=O)ccc1-n1nc(C(C)C)c2c(-n3cnc(-c4cnn(C)c4)c3)ccnc21`, the Potency was 0.258 µM (active).
